The entries come from a sample that favours hits as a whole.
TTR transcr act: increases transthyretin transcription | SH-SY5Y TTR promoter Gaussia luciferase, luminescence; 100% = recombinant luciferase protein wells | activation, % at 16.7 µM | AID 1117267 | hit rate 1.3% among 92,000;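 active means activation above the mean of all tested compounds plus 3 SD, cut at about 9.5% in these data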;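 further: cells exposed to compounds for one day before reading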
HuH7 TTR inh: counter-screen for TTR activators: TTR transcription inhibitors in HuH7 cells | shares compounds with TTR transcr act | HuH7 TTR promoter-Gaussia luciferase reporter, luminescence | inhibition, % at 16.7 µM | hit rate 4% among 1,100 | AID 1117279;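 active means average inhibition above the solvent-only control wells' mean plus 3 SD, cut at about 15% in these data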;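 further: inhibitors lower well luminescence so higher value means more inhibition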
TTR up confirm: human TTR transcription activation, confirmation | activation, % at 16.7 µM | shares compounds with TTR transcr act | AID 1117280 | 1,100 tested, under 10 active | SHSY5Y TTR promoter Gaussia luciferase, luminescence; 100% = purified Lucia enzyme wells, no cells;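 active means mean activation above a set limit taken from the earlier primary screen, cut at about 11% in these data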
Numbers stand for hits; n = inactive.

SMILES	TTR transcr act	others
CN=C1S/C(=C/c2cc(C)n(Cc3ccccc3)c2C)C(=O)N1C	n
COc1ccccc1OCc1csc(N)n1	24	HuH7 TTR inh=n;TTR up confirm=n
CC(C(=O)Nc1ccc(C#N)cc1)N(C)CC(=O)Nc1cccc(F)c1 (centres undefined)	9.9	HuH7 TTR inh=n;TTR up confirm=n
COc1ccc(CN[C@@H]2CC[C@@]34CCCN3C(=O)CCC[C@H]4C2)cc1OC	n
CCCC1CCC2(CC1)CCC2OC(=S)Nc1cccc(I)c1 (centres undefined)	n
CCCCNC(=O)c1nc(C2CCN(S(=O)(=O)c3c(F)cccc3F)CC2)oc1-c1cccc(C(F)(F)F)c1	n
CC(C)(C)[C@H]1C=C(C(=O)NCc2ccccc2)O[C@@H](OCCCCO)C1	18.5	HuH7 TTR inh=n;TTR up confirm=n
COc1cccc(N(C)C(=O)[C@@H](C2CC2)[C@@H](O)c2ccc3ccccc3c2)c1	n
COc1ccc(C(C(=O)NCc2ccccc2)n2c(-c3ccncc3)nc3ccccc32)cc1 (centres undefined)	n
O=C(CSc1nnc(-c2ccco2)o1)c1ccc([N+](=O)[O-])cc1	n
CC(C)CN1C[C@@H]2CSCCS(=O)(=O)N2C1=O	n
CCOc1ccc(/C=C2/C(=N)N3OC(C)=CC3=NC2=O)cc1OC	9.9	HuH7 TTR inh=n;TTR up confirm=n
COc1nc(Oc2ccc(/C=N/O)cc2)nc(N(C)C)n1	n
Cc1c(C(=O)Nc2ccc(-c3nnc4n3CCCCC4)cc2)oc2c1ccc1ccccc12	n
O=C(O)Cc1n[nH]c(=O)c2ccccc12	n
CC(C)(C)S(=O)N1Cc2ccc(CO)cc2[C@H]1CCO (some centres undefined)	n
COc1ccc(S(=O)(=O)CCC(=O)N2CCN(c3ccc(F)cc3)CC2)cc1	10.2	HuH7 TTR inh=n;TTR up confirm=n
Cc1ccccc1CSc1nnc(C)c(=O)[nH]1	n
CC1(c2nnnn2C2CCCCC2)CSCC(=O)N1CCc1ccc(O)cc1 (centres undefined)	n
Cc1cccc(C(=O)N(C(=O)c2cccc(C)c2)N(C)C)c1	n
Cc1ccc([C@H]2C[C@]34CN(Cc5ccccc5)S(=O)(=O)[C@H]3C[C@H]2O4)cc1	n
CCOc1ccc(C(=O)Nc2cccc(C(=O)O)c2C)cc1Cl	n
O=C(Cn1nc(-c2ccccc2)c2ccccc21)Oc1ccccc1	n
Cc1cc(SCC(=O)O)nc2ccccc12	30	HuH7 TTR inh=n;TTR up confirm=n
CCc1c2c3n4c1CCC[C@@H]4C[C@@H]3O[Si](C(C)C)(C(C)C)OC(C)C2=O (some centres undefined)	n
SMILES	TTR transcr act	others
O=c1c2c3c(sc2n(CCN2CCOCC2)c(=O)n1C1CCCCC1)CCCCC3	n
O=C(C1CCC1)n1ccc2ccc(-c3ccc4ccn(Cc5ccccc5)c4c3)cc21	n
O=C(C1CCCCC1)N1C[C@H](n2cc(-c3ccc(F)cc3)nn2)[C@@H](O)C[C@@H]1c1ccc(Cl)cc1	n
CN(C)[C@H]1CCN(c2cccc3c2S(=O)(=O)N(C2CC2)CCCO3)C1	n
O=[N+]([O-])c1cccc2[nH]c(CNc3nc(N4CCOCC4)nc4c3ncn4-c3ccsc3)nc12	n
CCCc1cc(Nc2ccc(C)cc2)n2ncnc2n1	n
COc1cc(CNCc2ccccn2)ccc1OCc1ccccc1Cl	n
COc1ccccc1N1CCN(C(=O)CSc2nnc(NC(=O)C(C)C)s2)CC1	13.0	HuH7 TTR inh=n;TTR up confirm=n
Cc1cc(SCC(=O)c2cc3ccccc3o2)nc2ccccc12	n
Nc1c(C(=O)NCC(O)c2ccccc2)cnn1-c1ccccc1 (centres undefined)	n
C=CCN1C=C(C(=O)OCC)C(=O)CC1	n
COc1ccc(CN(C(=O)/C=C/c2ccco2)C2CCS(=O)(=O)C2)cc1OC (centres undefined)	n
Cc1ccc2nc(/C(C#N)=C\c3ccc(Oc4ccc([N+](=O)[O-])cn4)cc3)[nH]c2c1	n
Cn1nnc(NC(=S)NC(=O)/C=C/c2ccco2)n1	n
Cc1ccc(C)c(-n2cc(CN3CCCN(C=O)CC3)c(-c3ccccc3)n2)c1	n
CC(=O)c1ccc(NC(=O)C(C)OC(=O)C2CC(=O)N(c3ccc4c(c3)OCCO4)C2)cc1 (centres undefined)	n
O=C1CN(C(=O)OCc2ccccc2)c2ccccc2N1	14	HuH7 TTR inh=n;TTR up confirm=n
COc1ccccc1C(=O)C1CCCN(C(=O)c2cc(CC(C)C)nc(C)n2)C1 (centres undefined)	19.0	HuH7 TTR inh=n;TTR up confirm=n
COc1ccc(CNCc2cccc(C)c2)cc1	n
